Article PMC7862700, “An all-to-all approach to the identification of sequence-specific readers for epigenetic DNA modifications on cytosine”

Key:
Assay in all cases: DAPPL (digital affinity profiling via proximity ligation, sequencing); 10 mM Tris-HCl pH 7.5, 50 mM NaCl, 1 mM DTT, 4% glycerol, room temperature, 30 min; GST-TFs on glutathione beads, 16-mer random dsDNA library, 0.1% formaldehyde crosslink after washing; high values mean tight binding
FEV = biological target: T1, FEV (Homo sapiens, UniProt Q99581 1-238); conditions: protein: recombinant; tags: N-terminal GST; dsDNA, one strand shown
T1 sequence: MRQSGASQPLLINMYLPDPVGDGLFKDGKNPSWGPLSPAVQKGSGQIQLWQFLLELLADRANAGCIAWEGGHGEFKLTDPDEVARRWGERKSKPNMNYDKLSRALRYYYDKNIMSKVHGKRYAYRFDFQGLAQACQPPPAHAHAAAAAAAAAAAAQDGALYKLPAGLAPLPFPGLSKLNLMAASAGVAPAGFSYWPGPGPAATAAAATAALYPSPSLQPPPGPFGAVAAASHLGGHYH
Summary of the method: (§1)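 Binding signal is defined as a hexamer's read frequency for one factor over its frequency for the tag-only sample. To obtain reads, GST-fused human transcription factors were expressed in yeast, captured on glutathione beads, barcoded with DNA and pooled with that sample. Pools met 200 nmole of a 16-mer random double-stranded DNA library in Tris/NaCl/DTT/glycerol buffer for 30 min at room temperature before washing, 0.1% formaldehyde crosslinking, proximity ligation (BsaI/T4 ligase, 1 h, 37 °C), PCR and Illumina NextSeq500 sequencing.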

ETV5 = ETV5 (Homo sapiens, UniProt P41161 1-510); conditions: protein: recombinant; tags: N-terminal GST; dsDNA, one strand shown
Chain of ETV5 (P41161 whole entry): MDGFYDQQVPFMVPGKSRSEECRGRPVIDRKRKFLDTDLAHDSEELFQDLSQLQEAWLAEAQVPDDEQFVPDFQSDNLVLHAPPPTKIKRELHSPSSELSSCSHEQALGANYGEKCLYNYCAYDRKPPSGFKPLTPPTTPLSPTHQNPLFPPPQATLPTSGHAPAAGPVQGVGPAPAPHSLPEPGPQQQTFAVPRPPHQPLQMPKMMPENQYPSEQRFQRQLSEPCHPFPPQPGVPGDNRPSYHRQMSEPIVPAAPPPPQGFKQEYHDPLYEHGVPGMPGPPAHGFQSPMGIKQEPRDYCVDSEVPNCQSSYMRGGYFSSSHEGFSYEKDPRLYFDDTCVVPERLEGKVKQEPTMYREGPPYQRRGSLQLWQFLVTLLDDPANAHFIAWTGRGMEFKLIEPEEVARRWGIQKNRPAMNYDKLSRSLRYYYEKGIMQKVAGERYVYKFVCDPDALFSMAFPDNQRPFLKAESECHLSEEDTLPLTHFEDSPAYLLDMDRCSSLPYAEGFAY
Summary of the method: as §1

HSF1 = HSF1 (Homo sapiens, UniProt Q00613 1-529); conditions: protein: recombinant; tags: N-terminal GST; chain copies: 3; dsDNA, one strand shown
Chain of HSF1 (Q00613 whole entry): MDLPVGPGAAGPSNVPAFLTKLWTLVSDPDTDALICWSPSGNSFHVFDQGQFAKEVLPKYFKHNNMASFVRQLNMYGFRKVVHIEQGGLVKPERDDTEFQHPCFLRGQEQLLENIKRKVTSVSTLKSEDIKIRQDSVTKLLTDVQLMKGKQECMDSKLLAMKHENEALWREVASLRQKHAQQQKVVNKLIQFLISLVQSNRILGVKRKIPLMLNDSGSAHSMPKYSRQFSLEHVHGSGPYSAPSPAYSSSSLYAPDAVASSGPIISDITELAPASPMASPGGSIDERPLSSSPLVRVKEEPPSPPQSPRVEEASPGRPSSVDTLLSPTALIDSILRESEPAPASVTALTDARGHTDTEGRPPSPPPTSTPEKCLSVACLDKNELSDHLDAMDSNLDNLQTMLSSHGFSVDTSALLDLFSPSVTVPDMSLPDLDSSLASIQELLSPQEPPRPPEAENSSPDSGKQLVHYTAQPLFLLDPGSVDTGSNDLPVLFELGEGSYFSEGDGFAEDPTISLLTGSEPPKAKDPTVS
Summary of the method: as §1

SPIC = biological target: T2, SPIC (Homo sapiens, UniProt Q8N5J4 1-248); conditions: protein: recombinant; tags: N-terminal GST; dsDNA, one strand shown
T2 sequence: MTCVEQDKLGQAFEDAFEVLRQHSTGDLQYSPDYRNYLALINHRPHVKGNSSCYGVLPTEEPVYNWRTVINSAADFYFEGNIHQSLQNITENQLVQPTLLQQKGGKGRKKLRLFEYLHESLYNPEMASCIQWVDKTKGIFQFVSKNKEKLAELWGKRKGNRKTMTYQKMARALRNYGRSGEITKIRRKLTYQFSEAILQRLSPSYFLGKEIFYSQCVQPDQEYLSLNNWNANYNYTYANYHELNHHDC
Summary of the method: as §1

ELF4 = ELF4 (Homo sapiens, UniProt Q99607 1-663); conditions: protein: recombinant; tags: N-terminal GST; dsDNA, one strand shown
Chain of ELF4 (Q99607 whole entry): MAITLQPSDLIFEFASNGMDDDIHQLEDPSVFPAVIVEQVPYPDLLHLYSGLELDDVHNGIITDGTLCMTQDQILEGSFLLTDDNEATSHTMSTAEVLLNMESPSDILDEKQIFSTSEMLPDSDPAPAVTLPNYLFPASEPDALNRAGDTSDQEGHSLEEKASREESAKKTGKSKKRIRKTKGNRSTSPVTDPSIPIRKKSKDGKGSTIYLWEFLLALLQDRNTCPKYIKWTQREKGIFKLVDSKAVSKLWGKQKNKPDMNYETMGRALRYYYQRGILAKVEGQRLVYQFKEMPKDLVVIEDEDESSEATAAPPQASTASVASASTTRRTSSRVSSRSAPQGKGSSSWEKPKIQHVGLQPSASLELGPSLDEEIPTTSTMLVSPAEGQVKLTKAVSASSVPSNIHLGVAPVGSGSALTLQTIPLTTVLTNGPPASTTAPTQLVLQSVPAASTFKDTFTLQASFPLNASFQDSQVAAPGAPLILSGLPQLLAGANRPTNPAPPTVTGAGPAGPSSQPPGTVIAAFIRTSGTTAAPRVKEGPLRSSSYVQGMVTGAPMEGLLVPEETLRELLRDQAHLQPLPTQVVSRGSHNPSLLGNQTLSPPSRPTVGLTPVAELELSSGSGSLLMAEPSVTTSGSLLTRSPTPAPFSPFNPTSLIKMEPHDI
Summary of the method: as §1

ELK4 = biological target: T3, ELK4 (Homo sapiens, UniProt P28324-2 1-405); conditions: protein: recombinant; tags: N-terminal GST; dsDNA, one strand shown
T3 sequence: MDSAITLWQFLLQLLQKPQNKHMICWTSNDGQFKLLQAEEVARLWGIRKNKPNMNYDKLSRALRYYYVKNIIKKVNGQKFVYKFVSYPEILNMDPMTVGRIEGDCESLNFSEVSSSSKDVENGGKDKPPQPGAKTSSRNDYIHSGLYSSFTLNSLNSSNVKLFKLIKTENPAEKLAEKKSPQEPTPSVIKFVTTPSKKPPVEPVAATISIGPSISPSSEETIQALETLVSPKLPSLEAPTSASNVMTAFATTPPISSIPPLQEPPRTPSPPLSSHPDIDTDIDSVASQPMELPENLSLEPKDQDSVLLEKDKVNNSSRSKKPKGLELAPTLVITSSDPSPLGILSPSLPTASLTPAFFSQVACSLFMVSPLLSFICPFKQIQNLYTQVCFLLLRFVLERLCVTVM
Summary of the method: as §1

ETV2 = biological target: T4, ETV2 (Homo sapiens, UniProt O00321 1-342); conditions: protein: recombinant; tags: N-terminal GST; dsDNA, one strand shown
T4 sequence: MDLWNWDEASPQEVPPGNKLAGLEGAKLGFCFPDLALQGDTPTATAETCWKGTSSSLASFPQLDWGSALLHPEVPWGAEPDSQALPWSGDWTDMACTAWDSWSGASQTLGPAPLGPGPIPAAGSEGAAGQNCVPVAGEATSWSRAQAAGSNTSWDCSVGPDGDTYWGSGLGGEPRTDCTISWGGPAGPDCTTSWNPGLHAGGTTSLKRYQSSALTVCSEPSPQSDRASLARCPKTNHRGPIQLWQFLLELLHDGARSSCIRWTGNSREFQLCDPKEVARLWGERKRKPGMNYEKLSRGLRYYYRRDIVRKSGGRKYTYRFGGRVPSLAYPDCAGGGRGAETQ
Summary of the method: as §1

ELF3 = biological target: T5, ELF3 (Homo sapiens, UniProt P78545 1-371); conditions: protein: recombinant; tags: N-terminal GST; dsDNA, one strand shown
T5 sequence: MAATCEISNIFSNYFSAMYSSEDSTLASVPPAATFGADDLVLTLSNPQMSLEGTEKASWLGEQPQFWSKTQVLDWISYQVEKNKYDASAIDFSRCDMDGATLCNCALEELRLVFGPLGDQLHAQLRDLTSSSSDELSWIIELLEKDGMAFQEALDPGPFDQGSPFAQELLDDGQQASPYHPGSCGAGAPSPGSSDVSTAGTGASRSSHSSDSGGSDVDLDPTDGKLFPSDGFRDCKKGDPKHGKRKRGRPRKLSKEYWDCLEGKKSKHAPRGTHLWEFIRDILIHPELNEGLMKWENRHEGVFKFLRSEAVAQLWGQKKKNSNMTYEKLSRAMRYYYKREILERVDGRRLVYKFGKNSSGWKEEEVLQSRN
Summary of the method: as §1

CRX = CRX (Homo sapiens, UniProt O43186 1-299); conditions: protein: recombinant; tags: N-terminal GST; dsDNA, one strand shown
Chain of CRX (O43186 whole entry): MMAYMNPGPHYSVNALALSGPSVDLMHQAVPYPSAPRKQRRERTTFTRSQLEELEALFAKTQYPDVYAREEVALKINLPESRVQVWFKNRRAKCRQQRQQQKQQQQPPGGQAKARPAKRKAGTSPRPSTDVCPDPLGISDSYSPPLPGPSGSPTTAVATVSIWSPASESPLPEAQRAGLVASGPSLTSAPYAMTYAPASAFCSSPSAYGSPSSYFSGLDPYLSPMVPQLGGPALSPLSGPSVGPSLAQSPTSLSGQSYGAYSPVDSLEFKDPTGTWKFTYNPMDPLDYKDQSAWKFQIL
Summary of the method: as §1

ETV1 = ETV1 (Homo sapiens, UniProt P50549 1-477); conditions: protein: recombinant; tags: N-terminal GST; dsDNA, one strand shown
Chain of ETV1 (P50549 whole entry): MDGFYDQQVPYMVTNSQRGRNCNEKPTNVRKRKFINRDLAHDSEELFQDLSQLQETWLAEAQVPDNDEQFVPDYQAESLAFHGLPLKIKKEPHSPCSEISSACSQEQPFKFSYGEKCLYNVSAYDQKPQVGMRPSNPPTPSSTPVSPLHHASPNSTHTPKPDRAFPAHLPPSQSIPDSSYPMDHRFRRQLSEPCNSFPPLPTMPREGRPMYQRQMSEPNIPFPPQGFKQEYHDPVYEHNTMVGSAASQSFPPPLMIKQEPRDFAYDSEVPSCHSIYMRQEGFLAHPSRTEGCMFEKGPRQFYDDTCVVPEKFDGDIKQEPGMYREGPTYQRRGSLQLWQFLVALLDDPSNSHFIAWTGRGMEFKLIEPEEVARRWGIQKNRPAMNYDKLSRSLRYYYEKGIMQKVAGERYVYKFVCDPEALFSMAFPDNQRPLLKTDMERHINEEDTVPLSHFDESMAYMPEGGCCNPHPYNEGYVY
Summary of the method: as §1

ERF = biological target: T6, ERF (Homo sapiens, UniProt P50548 1-548); conditions: protein: recombinant; tags: N-terminal GST; dsDNA, one strand shown
T6 sequence: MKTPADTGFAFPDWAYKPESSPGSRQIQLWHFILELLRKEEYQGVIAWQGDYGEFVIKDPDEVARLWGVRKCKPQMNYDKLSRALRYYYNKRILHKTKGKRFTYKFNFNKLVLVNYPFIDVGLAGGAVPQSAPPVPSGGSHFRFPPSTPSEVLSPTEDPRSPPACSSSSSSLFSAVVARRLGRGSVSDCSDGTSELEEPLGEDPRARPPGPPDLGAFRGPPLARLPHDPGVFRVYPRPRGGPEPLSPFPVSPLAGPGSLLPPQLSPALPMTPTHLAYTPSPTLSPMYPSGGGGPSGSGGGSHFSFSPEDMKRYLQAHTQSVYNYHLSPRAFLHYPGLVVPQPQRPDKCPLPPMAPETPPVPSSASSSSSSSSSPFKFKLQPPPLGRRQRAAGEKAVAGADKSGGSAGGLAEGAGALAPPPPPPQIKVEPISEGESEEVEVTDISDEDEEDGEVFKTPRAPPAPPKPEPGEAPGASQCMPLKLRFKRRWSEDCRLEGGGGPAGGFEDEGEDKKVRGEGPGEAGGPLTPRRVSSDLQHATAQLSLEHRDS
Summary of the method: as §1

ETV3L = biological target: T7, ETV3L (Homo sapiens, UniProt Q6ZN32 1-361); conditions: protein: recombinant; tags: N-terminal GST; dsDNA, one strand shown
T7 sequence: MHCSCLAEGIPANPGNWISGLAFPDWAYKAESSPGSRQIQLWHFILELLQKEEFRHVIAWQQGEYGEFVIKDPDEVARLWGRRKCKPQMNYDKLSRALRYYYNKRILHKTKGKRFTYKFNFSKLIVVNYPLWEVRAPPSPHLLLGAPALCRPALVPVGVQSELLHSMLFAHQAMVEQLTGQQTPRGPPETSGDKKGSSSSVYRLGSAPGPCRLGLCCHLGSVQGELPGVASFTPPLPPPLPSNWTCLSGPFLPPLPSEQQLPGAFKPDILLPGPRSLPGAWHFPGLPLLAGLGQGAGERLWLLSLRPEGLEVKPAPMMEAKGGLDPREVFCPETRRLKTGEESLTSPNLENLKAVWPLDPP
Summary of the method: as §1

ETS2 = biological target: T8, ETS2 (Homo sapiens, UniProt P15036 1-469); conditions: protein: recombinant; tags: N-terminal GST; dsDNA, one strand shown
T8 sequence: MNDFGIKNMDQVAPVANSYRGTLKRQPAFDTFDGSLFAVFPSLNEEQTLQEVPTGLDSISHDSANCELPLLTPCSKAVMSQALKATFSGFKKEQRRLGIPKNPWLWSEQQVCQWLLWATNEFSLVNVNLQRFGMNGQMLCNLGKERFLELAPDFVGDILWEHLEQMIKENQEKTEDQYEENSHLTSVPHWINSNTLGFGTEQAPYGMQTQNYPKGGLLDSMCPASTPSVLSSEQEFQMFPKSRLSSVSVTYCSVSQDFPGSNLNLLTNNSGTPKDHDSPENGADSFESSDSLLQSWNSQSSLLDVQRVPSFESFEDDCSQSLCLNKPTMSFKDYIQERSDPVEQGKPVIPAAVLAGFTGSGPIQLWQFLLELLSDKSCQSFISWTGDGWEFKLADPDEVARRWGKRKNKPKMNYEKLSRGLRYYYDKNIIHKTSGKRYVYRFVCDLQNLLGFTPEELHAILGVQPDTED
Summary of the method: as §1

SPDEF = biological target: T9, SPDEF (Homo sapiens, UniProt O95238 1-335); conditions: protein: recombinant; tags: N-terminal GST; dsDNA, one strand shown
T9 sequence: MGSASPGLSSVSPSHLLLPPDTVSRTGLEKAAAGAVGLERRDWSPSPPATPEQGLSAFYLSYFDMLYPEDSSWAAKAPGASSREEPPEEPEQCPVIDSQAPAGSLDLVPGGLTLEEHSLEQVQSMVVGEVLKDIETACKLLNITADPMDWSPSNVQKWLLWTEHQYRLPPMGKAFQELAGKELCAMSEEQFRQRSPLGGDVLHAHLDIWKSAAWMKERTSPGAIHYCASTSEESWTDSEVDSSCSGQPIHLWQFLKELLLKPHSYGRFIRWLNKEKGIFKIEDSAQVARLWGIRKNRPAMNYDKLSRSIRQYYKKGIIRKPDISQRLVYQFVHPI
Summary of the method: as §1

ETV7 = biological target: T10, ETV7 (Homo sapiens, UniProt Q9Y603 1-341); conditions: protein: recombinant; tags: N-terminal GST; dsDNA, one strand shown
T10 sequence: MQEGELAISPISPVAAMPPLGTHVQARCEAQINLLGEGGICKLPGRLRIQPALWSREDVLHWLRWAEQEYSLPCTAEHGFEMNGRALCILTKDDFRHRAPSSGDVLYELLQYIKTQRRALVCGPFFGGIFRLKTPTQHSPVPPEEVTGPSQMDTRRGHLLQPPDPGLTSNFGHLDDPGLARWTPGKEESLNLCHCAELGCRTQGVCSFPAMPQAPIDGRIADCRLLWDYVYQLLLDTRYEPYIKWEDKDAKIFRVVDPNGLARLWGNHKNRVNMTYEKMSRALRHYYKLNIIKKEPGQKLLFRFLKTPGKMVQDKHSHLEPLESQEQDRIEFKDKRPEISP
Summary of the method: as §1

ELF5 = biological target: T11, ELF5 (Homo sapiens, UniProt Q9UKW6-2 1-255); conditions: protein: recombinant; tags: N-terminal GST; dsDNA, one strand shown
T11 sequence: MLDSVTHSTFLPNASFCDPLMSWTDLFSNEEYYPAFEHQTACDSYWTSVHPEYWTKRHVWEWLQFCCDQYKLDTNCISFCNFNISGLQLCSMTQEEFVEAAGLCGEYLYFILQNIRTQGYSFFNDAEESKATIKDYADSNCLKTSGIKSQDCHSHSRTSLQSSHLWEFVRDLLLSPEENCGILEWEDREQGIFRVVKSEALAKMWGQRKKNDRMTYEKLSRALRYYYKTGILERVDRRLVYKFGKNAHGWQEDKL
Summary of the method: as §1

ETV3 = biological target: T12, ETV3 (Homo sapiens, UniProt P41162-2 1-143); conditions: protein: recombinant; tags: N-terminal GST; dsDNA, one strand shown
T12 sequence: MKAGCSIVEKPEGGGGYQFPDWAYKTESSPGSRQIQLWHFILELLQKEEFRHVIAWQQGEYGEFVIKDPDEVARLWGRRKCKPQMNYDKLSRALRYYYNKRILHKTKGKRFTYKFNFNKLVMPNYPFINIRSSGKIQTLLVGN
Summary of the method: as §1

ETV6 = ETV6 (Homo sapiens, UniProt P41212 1-452); conditions: protein: recombinant; tags: N-terminal GST; dsDNA, one strand shown
Chain of ETV6 (P41212 whole entry): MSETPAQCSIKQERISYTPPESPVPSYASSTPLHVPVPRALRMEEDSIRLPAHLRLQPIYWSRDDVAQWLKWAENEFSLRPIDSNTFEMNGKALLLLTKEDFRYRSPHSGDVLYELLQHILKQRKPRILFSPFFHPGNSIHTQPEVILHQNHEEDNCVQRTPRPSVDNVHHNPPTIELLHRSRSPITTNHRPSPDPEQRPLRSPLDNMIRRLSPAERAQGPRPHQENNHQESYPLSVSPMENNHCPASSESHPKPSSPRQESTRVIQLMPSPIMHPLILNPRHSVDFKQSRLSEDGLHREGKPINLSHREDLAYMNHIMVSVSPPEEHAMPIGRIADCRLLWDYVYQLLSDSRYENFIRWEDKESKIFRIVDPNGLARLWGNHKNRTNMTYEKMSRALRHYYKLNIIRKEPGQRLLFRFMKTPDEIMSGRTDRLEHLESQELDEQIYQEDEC
Summary of the method: as §1

TTATTG
binding signal (FEV): 1.28 fold enrichment (6-mer frequency, TF over GST control)
binding signal (ETV5): 1.32 fold enrichment (6-mer frequency, TF over GST control)
binding signal (HSF1): 1.71 fold enrichment (6-mer frequency, TF over GST control)
binding signal (SPIC): 1.29 fold enrichment (6-mer frequency, TF over GST control)
binding signal (ELF4): 1.36 fold enrichment (6-mer frequency, TF over GST control)
binding signal (ELK4): 1.43 fold enrichment (6-mer frequency, TF over GST control)
binding signal (ETV2): 1.33 fold enrichment (6-mer frequency, TF over GST control)
binding signal (ELF3): 1.35 fold enrichment (6-mer frequency, TF over GST control)
binding signal (CRX): 2.35 fold enrichment (6-mer frequency, TF over GST control)
binding signal (ETV1): 1.24 fold enrichment (6-mer frequency, TF over GST control)
binding signal (ERF): 1.37 fold enrichment (6-mer frequency, TF over GST control)
binding signal (ETV3L): 1.37 fold enrichment (6-mer frequency, TF over GST control)
binding signal (ETS2): 1.27 fold enrichment (6-mer frequency, TF over GST control)
binding signal (SPDEF): 1.21 fold enrichment (6-mer frequency, TF over GST control)
binding signal (ETV7): 1.4 fold enrichment (6-mer frequency, TF over GST control)
binding signal (ELF5): 1.2 fold enrichment (6-mer frequency, TF over GST control)
binding signal (ETV3): 1.34 fold enrichment (6-mer frequency, TF over GST control)
binding signal (ETV6): 1.27 fold enrichment (6-mer frequency, TF over GST control)
